Rows were chosen to be rich in hits. Some 31% of all compounds tested hit in one or more screens of this group.
CYP2C19 inhib – blocks human cytochrome P450 2C19 | P33261 | CYP2C19 Supersomes, luciferin-H EGE luminescence, 30 min | inhibition, % at 5 µM | actives 21% (n = 96,000) | AID 778;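 active = CYP2C19 inhibition above a set limit at 5 µM in the primary screen, cut at about 50% in these data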
Target sequence (P33261 whole entry, looked up): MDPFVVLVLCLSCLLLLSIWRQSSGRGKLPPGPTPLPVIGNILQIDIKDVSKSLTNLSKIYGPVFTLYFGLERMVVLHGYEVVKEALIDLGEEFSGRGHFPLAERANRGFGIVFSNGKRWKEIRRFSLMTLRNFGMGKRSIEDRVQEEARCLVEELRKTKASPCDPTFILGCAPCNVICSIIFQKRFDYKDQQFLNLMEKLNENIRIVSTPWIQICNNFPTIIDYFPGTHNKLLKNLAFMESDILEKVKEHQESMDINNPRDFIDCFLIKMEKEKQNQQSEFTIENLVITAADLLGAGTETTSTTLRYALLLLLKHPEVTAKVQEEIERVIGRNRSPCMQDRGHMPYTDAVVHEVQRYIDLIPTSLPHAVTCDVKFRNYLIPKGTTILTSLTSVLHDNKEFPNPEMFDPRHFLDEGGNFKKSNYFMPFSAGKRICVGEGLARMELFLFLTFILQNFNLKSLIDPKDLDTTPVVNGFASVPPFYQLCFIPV
CYP2C9 act – activators of human CYP2C9; actives 1.4% (n = 96,000); recombinant CYP2C9, luciferin-H conversion, luminescence; stronger effect = higher value; factor 1 = untreated enzyme, 0 = blocked; P11712; activation factor at 5 µM;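 active = activation factor of 2 or more for CYP2C9 at a 5 µM dose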
CYP2C9 inhib – human CYP2C9 inhibition; AID 777; P11712; inhibition, % at 5 µM; actives 20% (n = 96,000); CYP2C9 Supersomes, luciferin-H conversion, luminescence;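 active = blocking of liver enzyme CYP2C9 beyond about 50% at 5 µM, limit read from the data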
PLAP activator – activators of human placental alkaline phosphatase; P05187; purified PLAP enzyme, luminescent substrate read-out; stronger effect = higher value; activation fold at 20 µM; actives 1.2% (n = 96,000); in the data active = activation fold above about 2
CYP2C19 act – increases human CYP2C19 enzyme activity; P33261; recombinant CYP2C19, luciferin-H EGE luminescence; stronger effect = higher value; 0 = fully inhibited enzyme, 1 = untreated enzyme; activation factor at 5 µM; 96,000 tested, under 10 active; AID 1025;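 active = activation factor of at least 2 at 5 µM in the primary screen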
Hits are given with their value; - = inactive.

SMILES | CYP2C19 inhib | CYP2C9 act | CYP2C9 inhib | PLAP activator | CYP2C19 act
O=C(Nc1cn(-c2ccccc2)nc1-c1cccs1)c1ccco1 | - | - | - | - | -
CCOc1ccc(N2CC(C(=O)Nc3ccc(S(=O)(=O)N4CCOCC4)cc3)CC2=O)cc1 (stereo not given) | - | - | 57 | - | -
c1ccc(-c2csc(NNC3=NCCCCC3)n2)cc1 | - | - | - | 2.1 | -
N#CC1(Cc2ccc([N+](=O)[O-])cc2)c2ccccc2C=CN1C(=O)c1ccccc1 (stereo not given) | 68.1 | - | 67.6 | - | -
COc1ccccc1-c1cn(S(=O)(=O)c2ccc(C)cc2)nc1N | - | - | 56 | - | -
O=C(Cn1cncn1)NCc1cccc2ccccc12 | - | - | - | - | -
COc1ccccc1C1SCCN1S(C)(=O)=O (stereo not given) | 57.4 | - | - | - | -
CCCNS(=O)(=O)c1ccc(OCC(=O)NCCC2=CCCCC2)cc1 | - | - | - | - | -
CCC1=C/C(=C/N(C)c2ccccc2)C(=O)S1 | - | - | - | - | -
Cc1cccc(-c2noc(CN(C(=O)c3c(-c4ccccc4Cl)noc3C)C(C)C)n2)c1 | 91.2 | - | 63.1 | - | -
O=C(COC(=O)CN1C(=O)c2ccccc2C1=O)Nc1ccc(S(=O)(=O)N2CCCC2)cc1 | - | - | - | - | -
O=C(COc1ccccc1O)Nc1ccccc1Cl | - | - | - | - | -
Cc1ccc(NC2c3ncccc3C(=O)N2Cc2ccc(F)cc2)cc1 (stereo not given) | - | - | 53 | - | -
COc1ccc(NC(=O)CCCCn2c(=O)[nH]c3ccccc3c2=O)cc1 | - | - | 66.5 | - | -
COC(=O)c1ccc(Sc2ccccc2NS(=O)(=O)c2ccc(OC)cc2)nc1 | - | - | - | - | -
NC(=O)C1(N2CCCCC2)CCN(C(=O)CSc2nc(C(F)(F)F)cc(=O)[nH]2)CC1 | - | - | - | - | -
Cn1c(COc2ccc3ccccc3c2)nnc1SCC(=O)O | - | - | - | - | -
O=C(NCc1ccc(F)cc1)c1cc2n(n1)C(C(F)(F)F)CC(C1CC1)N2 (stereo not given) | - | - | - | - | -
COc1c(F)c(F)c(C(=O)Nc2ccc(N3CCN(Cc4ccccc4)CC3)cc2)c(F)c1F | - | - | 57.4 | - | -
CCOc1cc(-c2ccc3c(c2)OCO3)cc(=O)c2c(C)oc(C)c12 | - | - | - | - | -
CCn1cc(C(=O)N2CCc3ccccc32)c(=O)c2cc(S(=O)(=O)N3CCOCC3)ccc21 | - | - | - | - | -
CCC(OC(=O)C(NC(=O)c1ccccc1)c1ccccc1)C(=O)Nc1cc(C)on1 (stereo not given) | - | - | - | - | -
Cc1onc(-c2ccccc2Cl)c1C(=O)Nc1ccccc1N1CCOCC1 | 61 | - | 69 | - | -
CCOC(=O)N1CCN(c2ccc(C(=O)c3ccccc3)cc2F)CC1 | 76 | - | 87 | - | -
CN1CCn2c1nc(N1CCOCC1)nc2=O | - | - | - | - | -
SMILES | CYP2C19 inhib | CYP2C9 act | CYP2C9 inhib | PLAP activator | CYP2C19 act
N#CCSc1nnc(COc2cccc3ccccc23)n1-c1ccccc1 | 91 | - | 96 | - | -
CCOc1ccccc1C1C(C(=O)OC)=C(N)OC2=C1C(=O)CCC2 (stereo not given) | 93 | - | 70 | - | -
O=C(NC1CCN(Cc2ccccc2)CC1)c1cc(-c2ccccn2)nc2ccccc12 | - | - | - | - | -
CCCc1cc(C(=O)Nc2sc(C)c(C)c2C(=O)OCC)no1 | - | - | - | - | -
Cc1ccc(S(=O)(=O)Nc2cc(C)c(O)c(S(=O)(=O)c3ccc(C)cc3)c2)cc1 | - | - | 76.7 | - | -
CCCS(=O)(=O)N1CCCC(C(=O)NCCCN(CC)c2cccc(C)c2)C1 (stereo not given) | - | - | - | - | -
Cc1ccccc1NC1=C(Cl)C(=O)OC1OC(C)C (stereo not given) | 96.1 | - | - | - | -
Cc1ccccc1OC(=O)C1C(c2ccccc2)C(C(=O)O)C1c1ccccc1 (stereo not given) | - | - | - | - | -
Cc1nc(-c2ccccc2)sc1C(=O)CSc1ccc(Cl)cc1 | - | - | 77 | - | -
CCOc1ccc(OCC)c(NC(=O)C2CCCN2S(=O)(=O)c2cccc3cccnc23)c1 (stereo not given) | - | - | - | - | -
C(=N\n1cncn1)/c1ccc(N2CCOCC2)cc1 | 63.3 | - | - | - | -
COc1ccc(C(=O)c2c[nH]c3ccccc23)cc1 | - | - | - | - | -
Cc1ccc(NC2c3ncccc3C(=O)N2C2CCCCC2)cc1C (stereo not given) | - | - | - | - | -
COc1ccccc1Oc1ccc(S(=O)(=O)NCc2ccccn2)cc1 | - | - | - | - | -
COc1ccc(C(=O)c2sc(Nc3cccc(OC)c3)c(C(=O)Nc3cccc(C)c3C)c2N)cc1 | - | - | 52.0 | - | -
CCOc1ccc(-n2c(SCC(=O)Nc3ccc4c(c3)OCCO4)nc3c(c2=O)SCC3)cc1 | 77.1 | - | 62.9 | - | -
CCC(C)[C@H](NC(=O)NCCCc1ccccc1)C(=O)OC (stereo not given in full) | - | - | - | - | -
Cc1ccc(C2(C)NC(=O)N(CC(=O)NC(=O)NC3CCCC3)C2=O)cc1 (stereo not given) | - | - | - | - | -
Cn1cc(Cl)c(C(=O)NC2CCCCCC2)n1 | 67.4 | - | - | - | -
COC(=O)c1cc2oc(C)cc2n1CC(=O)N1CCCc2ccccc21 | 67 | - | 68 | - | -
O=C(Nc1ccc2c(c1)OCCO2)c1ccc(Br)o1 | - | - | - | - | -
CCC(C)Sc1nc2c(c(=O)[nH]c(=O)n2C)n1Cc1ccccc1Cl (stereo not given) | - | - | - | - | -
CCC(=O)c1ccc(N2CCCCCC2)c(F)c1 | 68 | - | 52 | - | -
COC(=O)c1cc(NC(=O)CCc2c(C)nc3ncnn3c2C)cc(C(=O)OC)c1 | - | - | - | - | -
CC(C)NC(=O)c1ccc2c(c1)S(=O)(=O)c1ccccc1C2=O | - | - | - | - | -
SMILES | CYP2C19 inhib | CYP2C9 act | CYP2C9 inhib | PLAP activator | CYP2C19 act
COc1ccccc1-n1nnnc1SCc1ccccc1 | 75 | - | - | - | -
O=C(c1c(F)cccc1F)N1CCC(O)(c2cccnc2)CC1 | - | - | - | - | -
C=CCn1c(SCc2ccc(C#N)cc2)nnc1-c1ccccc1 | - | - | - | - | -
O=C1NC(Cc2c[nH]c3ccccc23)C(=O)N1CCOc1ccc(F)cc1 (stereo not given) | 73.6 | - | 71.1 | - | -
COc1ccc(N(CC(=O)Nc2cc(C)ccc2OC)S(=O)(=O)c2c(C)noc2C)cc1 | 64 | - | 67 | - | -
COc1ccc(CNC(=O)C2CC(c3cccc(OC)c3)=NO2)cc1 (stereo not given) | - | - | - | - | -
O=S(=O)(c1ccc(S(=O)(=O)N(Cc2cccs2)CC2CCCO2)cc1)N1CCCCC1 (stereo not given) | 72.9 | - | 83.0 | - | -
CCCCn1c(=O)c2ccccc2c2ccccc2c1=O | 82 | - | 72 | - | -
N#C/C(=N\Nc1ccc(Cl)cc1)C(=O)c1ccccc1 | 68.7 | - | - | - | -
Cc1cccc(C(=O)NC(=S)Nc2ccc(S(=O)(=O)N(C)c3ccccc3)cc2)c1 | - | - | 66 | - | -
